Results with a measured potency or affinity are listed apart.
Assays:
Staphylococcus aureus = settings: Concentration 32 ug.mL-1; ASSAY_TEST Inhibition of Bacterial Growth; detection method Absorption (OD600); MEDIA CAMHB; plate type 384well; NBS; CORNING #3640; time 18 hr
Escherichia coli = settings: Concentration 32 ug.mL-1; ASSAY_TEST Inhibition of Bacterial Growth; detection method Absorption (OD600); MEDIA CAMHB; plate type 384well; NBS; CORNING #3640; time 18 hr

SMILES	Inhibition (Staphylococcus aureus) [%]	Inhibition (Escherichia coli) [%]
COc1cccc(C(=N)Nc2cc(C(=O)Nc3cc(C(=O)Nc4cc(C(=O)NCCCN5CCOCC5)n(C)c4)n(C)c3)n(C)c2)c1.O=C(O)C(F)(F)F.O=C(O)C(F)(F)F	26.72	-6.36
CCOC(=O)c1cc(NC(=O)c2cc(NC(=O)c3sc(N)nc3C(F)(F)F)cn2C)cn1C	23.52	-5.76
CC(C)CCc1sc(NC(=O)c2cc(NC(=O)c3cc(NC(=O)c4ccc(C(=O)O)cc4)cn3C)cn2C)nc1C(=O)NCCCN(C)C.O=C(O)C(F)(F)F	8.57	-17.53
Cc1ncc(CO)c(N)n1	1.81	-19.21
COC(=O)CCC(=O)Nc1cc(C(=O)Nc2cc(C(=O)NCCCN(C)C)n(C)c2)n(C)c1.O=C(O)C(F)(F)F	5.2	-12.96
COC(=O)CCC(=O)Nc1cc(C(=O)Nc2cc(C(=O)NCCC(=N)N)n(C)c2)n(C)c1.O=C(O)C(F)(F)F	0.86	-6.39
CC(C)c1sc(NC(=O)c2cc(NC(=O)c3cc(NC(=O)c4cnc(Cl)c(Cl)c4)cn3C)cn2C)nc1C(=O)NCCCN(C)C.O=C(O)C(F)(F)F	50.09	-19.66
Cn1cc(NC(=O)c2cc(NC(=O)c3ccc(/C=C/c4cccc(F)c4)cc3)cn2C)cc1C(=O)NCCN1CCOCC1.O=C(O)C(F)(F)F	33.99	-7.74
CN(C)CCCNC(=O)c1cc(NC(=O)c2cc(NC(=O)c3cc(NC(=N)c4ccccc4)cn3C)cn2C)cn1C.O=C(O)C(F)(F)F.O=C(O)C(F)(F)F	0.44	-15.33
CC(=N)Nc1cc(C(=O)Nc2cc(C(=O)Nc3cc(C(=O)NCCN4CCOCC4)n(C)c3)n(C)c2)n(C)c1.O=C(O)C(F)(F)F.O=C(O)C(F)(F)F	23.57	-8.61
Cn1cc(NC(=O)c2cc(NC(=O)c3cc(NC(=O)c4ccc(Cl)cc4Cl)cn3C)cn2C)cc1C(=O)NCCN1CCOCC1.O=C(O)C(F)(F)F	45.87	-8.53
COC(=O)c1ccc(C(=O)Nc2cc(C(=O)Nc3cc(C(=O)NCCC(=N)N)n(C)c3)n(C)c2)cc1.O=C(O)C(F)(F)F	12.34	-18.97
COc1cccc(C(=N)Nc2cc(C(=O)Nc3cc(C(=O)NCCC(=N)N)n(C)c3)n(C)c2)c1.O=C(O)C(F)(F)F.O=C(O)C(F)(F)F	96.74	3.74
Cc1ncc(Cn2cc(CO)nn2)c(N)n1	15.8	-17.13
Cc1ccc(S(=O)(=O)NCCc2cn(Cc3cnc(C)nc3N)nn2)cc1	16.06	-13.92
Cc1ncc(CNc2ccc(Cl)cc2)c(N)n1	-1.15	2.07
Cn1cc(NC(=O)c2cc(NC(=O)c3sc(N)nc3C(F)(F)F)cn2C)cc1C(=O)NCCC(=N)N.O=C(O)C(F)(F)F	-17.29	-25.01
CC(C)n1cc(NC(=O)c2cc(NC(=O)c3cc(NC=O)cn3C(C)C)cn2C)cc1C(=O)NCCCN(C)C.O=C(O)C(F)(F)F	2.98	-12.14
Cc1ncc(CNc2ccccc2F)c(N)n1	17.82	-3.65

SMILES	Inhibition (Staphylococcus aureus) [%]	Inhibition (Escherichia coli) [%]
CN(C)CCCNC(=O)c1cc(NC(=O)c2cc(NC(=O)CCC(=O)O)cn2C)cn1C.O=C(O)C(F)(F)F	5.68	-8.32
CN(C)CCCNC(=O)c1cc(NC(=O)c2cc(NC(=O)c3ccc(C(=O)O)cc3)cn2C)cn1C.O=C(O)C(F)(F)F	10.82	-6.1
COc1cccc(C(=O)Nc2cc(C(=O)Nc3cc(C(=O)Nc4cn(CCCN(C)C)cn4)n(C)c3)n(C)c2)c1.O=C(O)C(F)(F)F	20.04	-11.39
Cc1ncc(CNc2ccc(F)cc2)c(N)n1	25.09	-15.16
COc1cccc(C(=N)Nc2cc(C(=O)Nc3cc(C(=O)Nc4cc(C(=O)NCCCN(C)C)n(C)c4)n(C)c3)n(C)c2)c1.O=C(O)C(F)(F)F.O=C(O)C(F)(F)F	-1.63	-2.32
COc1ccc(CC(=O)Nc2cc(C(=O)Nc3cc(C(=O)Nc4cn(CCCN(C)C)cn4)n(C)c3)n(C)c2)cc1.O=C(O)C(F)(F)F	6.27	-5.32
COc1cccc(C(=N)Nc2cc(C(=O)Nc3cc(C(=O)Nc4cn(CCCN(C)C)cn4)n(C)c3)n(C)c2)c1.O=C(O)C(F)(F)F.O=C(O)C(F)(F)F	18.77	-11.88
COc1cccc(/C=C/c2ccc(C(=O)Nc3cc(C(=O)Nc4cc(C(=O)NCCN(C)C)n(C)c4)n(C)c3)cc2)c1.O=C(O)C(F)(F)F	98.95	88.16
Cc1ncc(Cn2cc(CC(N)C(=O)O)nn2)c(N)n1.Cl (configuration not stated)	-6.04	-16.87
COc1ccc(/C=C(/C(=O)Nc2cc(C(=O)Nc3cc(C(=O)NCCCN(C)C)n(C)c3)n(C)c2)c2ccc(OC)cc2)cc1.O=C(O)C(F)(F)F	49.85	-8.57
Cc1ncc(Cn2cc(CCCO)nn2)c(N)n1	13.2	-17.2
COC(=O)CCC(=O)Nc1cc(C(=O)Nc2cc(C(=O)NCCN3CCOCC3)n(C)c2)n(C)c1.O=C(O)C(F)(F)F	3.68	-5.38
Cc1ncc(Cn2cc(CCCN)nn2)c(N)n1.Cl	14.19	-28.01
CC(C)CCc1sc(NC(=O)c2cc(NC(=O)c3cc(NC(=O)CCC(=O)O)cn3C)cn2C)nc1C(=O)NCCCN(C)C.O=C(O)C(F)(F)F	3.82	-16.63
Cc1ncc(CNc2ccc(C(F)(F)F)cc2)c(N)n1	-6.95	-11.04
Cc1ncc(Cn2cc(CCO)nn2)c(N)n1	21.55	-15.62
CC(C)CCc1sc(N)nc1C(=O)Nc1cc(C(=O)Nc2cc(C(=O)NCCN3CCOCC3)n(C)c2)n(C)c1.O=C(O)C(F)(F)F	26.32	-8.65
CN(C)CCCNC(=O)c1cc(NC(=O)c2cc(NC(=O)c3cc4ccccc4cn3)cn2C)cn1C.O=C(O)C(F)(F)F	20.5	-10.84
CC(C)CCn1cc(NC(=O)c2cc(NC(=O)c3cc(NC(=N)c4ccccc4)cn3C)cn2C)cc1C(=O)NCCCN(C)C.O=C(O)C(F)(F)F.O=C(O)C(F)(F)F	22.24	-19.15

SMILES	Inhibition (Staphylococcus aureus) [%]	Inhibition (Escherichia coli) [%]
Cc1ncc(CNc2ccc(C(C)(C)C)cc2)c(N)n1	-2.14	-7.27
CCOC(=O)CCC(NC(=O)c1ccc(NCc2cn(Cc3cnc(C)nc3N)nn2)cc1)C(=O)OCC (configuration not stated)	-1.1	-21.48
COC(=O)c1ccc(C(=O)Nc2cc(C(=O)Nc3cc(C(=O)NCCCN(C)C)n(C)c3)n(C)c2)cc1.O=C(O)C(F)(F)F	-1.58	-9.36
Cc1ncc(Cn2cc(CCC(=O)O)nn2)c(N)n1.O=C(O)C(F)(F)F	15.37	-17.36
Cc1ncc(Cn2cc(CCCCO)nn2)c(N)n1	1.62	-20.02
COCCOC1CCN(C(=O)c2cc(NC(=O)c3cc(NC(=O)c4ccc(/C=C/c5cnc6ccccc6c5)cc4)cn3C)cn2C)CC1	5.5	7.07
CC(C)c1sc(N)nc1C(=O)Nc1cc(C(=O)Nc2cc(C(=O)NCCN3CCOCC3)n(C)c2)n(C)c1.O=C(O)C(F)(F)F	1.1	-18.06
CC(=O)N(C(C)=O)c1cc(C(=O)Nc2cc(C(=O)NCCC(=N)N)n(C)c2)n(C)c1.O=C(O)C(F)(F)F	98.15	6.79
CC(C)c1sc(N)nc1C(=O)Nc1cc(C(=O)NCCN2CCOCC2)n(C)c1.O=C(O)C(F)(F)F	4.82	-3.07
CC(C)CCc1sc(NC(=O)c2cc(NC(=O)c3ccc(/C=C/c4cc5ccccc5nc4Cl)cc3)cn2C)nc1C(=O)NCCN1CCOCC1.O=C(O)C(F)(F)F	1.02	-19.26
CN(C)CCCNC(=O)c1cc(NC(=O)c2cc(NC(=O)c3cc(NC(=N)N)cn3C)cn2C)cn1C.O=C(O)C(F)(F)F.O=C(O)C(F)(F)F	14.94	-3.99
Cn1cc(NC(=O)c2cc(NC(=O)c3sc(N)nc3C(F)(F)F)cn2C)cc1C(=O)NCCN1CCOCC1.O=C(O)C(F)(F)F	12.04	-24.64
COC(=O)c1ccc(C(=O)Nc2cc(C(=O)Nc3cc(C(=O)NCCN4CCOCC4)n(C)c3)n(C)c2)cc1.O=C(O)C(F)(F)F	12.57	-5.56
CCOC(=O)c1cc(NC(=O)c2cc(NC(=O)c3nc(N)sc3CCC(C)C)cn2C)cn1C	16.22	-10.89
CC(=O)Nc1cc(C(=O)Nc2cc(C(=O)Nc3cc(C(=O)NCCCN(C)C)n(CCC(C)C)c3)n(C)c2)n(C)c1.O=C(O)C(F)(F)F	9.82	-19.43
Cc1ncc(CNc2cccc(F)c2)c(N)n1	13.69	3.54
CCOC(=O)c1cc(NC(=O)c2cc(NC(=O)c3nc(N)sc3C(C)C)cn2C)cn1C	29.56	-5.15
COCCOC1CCN(C(=O)c2cc(NC(=O)c3cc(NC(=O)c4ccc(/C=C/c5ccc(OC)cc5)cc4)cn3C)cn2C)CC1.O=S(=O)(O)O	99.55	96.85

Reference: ChEMBL document CHEMBL4513139, “CO-ADD screening of University of Strathclyde (UK) compounds”
